Results on 15 compounds are retold here after PubChem BioAssay (NCI).

About 83,000 compounds went through this panel and 20% of them were active in at least one assay; those are over-represented in the sample as a whole.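 Growth was measured after 48 h exposure to one concentration of compound in 96-well plates. Values under 10 count as active.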 Unmarked numbers belong to inactive results. Active and inactive are the calls of the source.

Test systems include K-562 leukemia; MDA-MB-231 breast; RXF 393 renal; SF-268 CNS; SF-295 CNS; SF-539 CNS; UACC-257 melanoma; M14 melanoma; HCT-15 colon; MALME-3M melanoma.
What all share (experiment): NCI-60 one-dose screen, 48 h (100 = growth as untreated, 0 = no growth, -100 = all killed)
What all share (details): 10 µM

With `NC1=NC(=O)C(c2ccccc2)(c2ccccc2)S1`, the growth with K-562 leukemia was 90.8%; in the assay with MDA-MB-231 breast, 104%; in the assay with RXF 393 renal, 109%; in the assay on SF-268 CNS, 113%; with SF-295 CNS it was 112%; in the assay with SF-539 CNS, 111%. Further, the growth in the assay with UACC-257 melanoma was 110%; with M14 melanoma, 107%; in the assay on HCT-15 colon, 101%.
Turning to `c1ccc2c(c1)oc1c3c(ccc12)NCCC3`, the growth in the assay on K-562 leukemia is 98.4%; in the assay with MDA-MB-231 breast, 90.2%; in the assay with RXF 393 renal it was 107%; with SF-268 CNS, 96.1%; in the assay with SF-295 CNS, 118%; in the assay with SF-539 CNS, 93.4%. The growth with UACC-257 melanoma is 95.4%; with M14 melanoma, 109%; in the assay on HCT-15 colon, 81.1%.
Turning to `COc1cc2c(cc1OCCCCCCN1CCN(CC(=O)Nc3ccc(Cl)cc3C(=O)c3ccccc3Cl)CC1)N=CC1CCCN1C2=O` (centres undefined), the growth is -62.3% (active) in the assay on K-562 leukemia; -92.3% (active) in the assay on MALME-3M melanoma; -100% (active) in the assay with MDA-MB-231 breast; -61% (active) in the assay with SF-268 CNS; -94.9% (active) in the assay with SF-295 CNS; -95.2% (active) in the assay on SF-539 CNS. Also, the growth is -67.4% (active) with M14 melanoma and -100% (active) in the assay on HCT-15 colon.
As to `Cc1ncc(-c2ccoc2)c(NC2CCCCCC2)n1`, the growth in the assay with K-562 leukemia was 106%; in the assay on MDA-MB-231 breast, 108%; in the assay on RXF 393 renal it was 113%; in the assay on SF-268 CNS, 98.9%; in the assay on SF-295 CNS, 102%; with SF-539 CNS, 110%. Moreover, the growth in the assay with UACC-257 melanoma was 96.4%; in the assay with M14 melanoma, 101%; in the assay with HCT-15 colon, 103%.
As for `COc1ccc2c(c1)sc1nc(-c3ccccc3)c(-c3ccc(O)c(OC)c3)n12`, the growth in the assay with K-562 leukemia was 30.7%; with MDA-MB-231 breast, 90.7%; in the assay with RXF 393 renal, 104%; with SF-268 CNS, 88.7%; in the assay on SF-295 CNS it was 81.2%; in the assay on SF-539 CNS it was 86.9%. The growth in the assay with UACC-257 melanoma was 83.8%; with M14 melanoma, 38.1%; in the assay with HCT-15 colon it was 47.1%.
On to `O=C1OCC2=C1C(c1cccc(Cl)c1)c1cc3c(cc1N2CCO)OCO3` (centres undefined), for which the growth was 15.4% in the assay on K-562 leukemia; 31.7% in the assay on MDA-MB-231 breast; 6.21% (active) in the assay on RXF 393 renal; 46.5% in the assay on SF-268 CNS; -4.59% (active) in the assay with SF-295 CNS; -9.08% (active) in the assay with SF-539 CNS. The growth in the assay with UACC-257 melanoma was 61%; in the assay with M14 melanoma, 11%; in the assay with HCT-15 colon it was 18.5%.
For `COc1ccc(-c2ccc3cc(C(=O)Nc4ccc(O)c(C(=O)/C=C/c5cc(OC)c(OC)c(OC)c5)c4)ccc3c2)cc1`, the growth was 59% in the assay on K-562 leukemia; 85.6% in the assay on MDA-MB-231 breast; 93% with RXF 393 renal; 105% in the assay on SF-268 CNS; 101% in the assay on SF-295 CNS; 103% in the assay on SF-539 CNS. Besides, the growth in the assay on UACC-257 melanoma was 97.9%; with M14 melanoma, 89.1%; in the assay on HCT-15 colon, 80.4%.
Turning to `COc1ccc2c(c1)N(CCO)C1=C(C(=O)OC1)C2c1ccccc1` (centres undefined), the growth was 16.3% in the assay with K-562 leukemia; 63.4% in the assay with MDA-MB-231 breast; 2.16% (active) with RXF 393 renal; 51.2% in the assay with SF-268 CNS; -11.6% (active) with SF-295 CNS; 2.74% (active) with SF-539 CNS. Also, the figures for the growth with UACC-257 melanoma, in the assay with M14 melanoma and in the assay on HCT-15 colon were 55%, 7.89% (active) and 22.4%, respectively.
As for `C=C(C(=O)c1ccccc1)C(NC(C)(C)C)c1ccccc1` (centres undefined), the growth in the assay on K-562 leukemia was 4.27% (active); in the assay on MDA-MB-231 breast it was -11.3% (active); with RXF 393 renal it was -56.1% (active); with SF-268 CNS it was 7.85% (active); in the assay with SF-295 CNS, 110%; in the assay on SF-539 CNS, -24.1% (active). Besides, the growth is -15.3% (active) in the assay with UACC-257 melanoma, -33.6% (active) in the assay with M14 melanoma and -48.7% (active) in the assay with HCT-15 colon.
With `COc1ccc(Cn2c(C(N)=O)cc3c2-c2nc(N)ncc2CCC3)cc1`, the growth was 107% in the assay on K-562 leukemia; 88.9% in the assay with MDA-MB-231 breast; 102% with RXF 393 renal; 96.8% in the assay on SF-268 CNS; 98.3% in the assay on SF-295 CNS; 95.8% in the assay on SF-539 CNS. The growth in the assay on UACC-257 melanoma is 102%; in the assay on M14 melanoma it was 96.7%; with HCT-15 colon, 91.1%.
In the case of `O=[N+]([O-])c1ccc(Oc2cccnc2)c([N+](=O)[O-])c1`, the growth with K-562 leukemia is 16.1%; in the assay with MDA-MB-231 breast, 94%; in the assay on RXF 393 renal, 63.9%; in the assay with SF-268 CNS, 97.5%; in the assay with SF-295 CNS, 104%; with SF-539 CNS, 75.7%. The growth is 63.6% in the assay with UACC-257 melanoma, 84.9% with M14 melanoma and 53.1% with HCT-15 colon.
For the compound `CC[C@H]1CCC/C=C/[C@@H]2C[C@H](O)C[C@H]2[C@H](O)/C=C/C(=O)O1`, the growth with K-562 leukemia is 10.3%; in the assay with MDA-MB-231 breast, -88.4% (active); with RXF 393 renal it was -29.2% (active); in the assay on SF-268 CNS, 8% (active); in the assay with SF-295 CNS, -1.83% (active); in the assay with SF-539 CNS, 30.9%. Besides, the growth in the assay on UACC-257 melanoma is -13.6% (active); with M14 melanoma, 2.47% (active); with HCT-15 colon, 8.78% (active).
For `Cc1nc2oc3ccccc3c(=O)c2cc1C(=O)NCc1ccccc1`, the growth in the assay with K-562 leukemia was 13.1%; in the assay with MDA-MB-231 breast, 87.9%; in the assay with RXF 393 renal it was 113%; with SF-268 CNS it was 83%; with SF-295 CNS it was 43.2%; in the assay on SF-539 CNS, 93.4%. Moreover, the growth was 68.1% in the assay on UACC-257 melanoma, 45.9% in the assay on M14 melanoma and 70.2% in the assay on HCT-15 colon.
On to `Cc1ccc(-c2nc(/C=C3/C(=O)N(C)c4ccc(F)cc43)c3ccccn23)cc1`, for which the growth in the assay on K-562 leukemia is 107%; in the assay with MDA-MB-231 breast, 76.5%; with RXF 393 renal, 97.9%; in the assay on SF-268 CNS it was 92.1%; in the assay with SF-295 CNS, 71.3%; with SF-539 CNS, 94.6%. In addition, the growth with UACC-257 melanoma is 106%; in the assay with M14 melanoma, 99.5%; in the assay with HCT-15 colon, 93%.
As to `COc1ccc(/C=C/C(=O)Nc2ccc(-c3nc4ccc(F)cc4s3)cc2)cc1`, the growth in the assay on K-562 leukemia was 79.6%; with MDA-MB-231 breast, 97%; in the assay with RXF 393 renal, 101%; in the assay with SF-268 CNS it was 112%; in the assay with SF-295 CNS, 95.5%; in the assay with SF-539 CNS, 111%. The growth in the assay on UACC-257 melanoma is 94.9%; in the assay on M14 melanoma, 102%; in the assay on HCT-15 colon it was 105%.
